# Shown is part of a subset that was picked to be rich in hits.
# PNC assembly inh: perinucleolar compartment assembly inhibition; 140,000 tested, 3.1% active; PC3M PTB-GFP, PNC prevalence imaging, 16 h; hits give low values; activity change (PNC), negative = inhibition, % at 10 µM;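 active = readout at or below -70, meaning at least 70% loss of cells showing the perinucleolar compartment, a nuclear body marking cancer cells; inconclusive = readout between -30 and a set limit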
#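 PC3M cells stably expressing PTB-GFP, 750–1000 cells/well, treated 16 h at 37 °C with compound (23 nl of library stock), in duplicate. After paraformaldehyde fixation and Hoechst stain, imaged at 20x; PNC prevalence scored by image analysis.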
# IMPase cell inh: cell-permeable inhibitors of inositol monophosphatase (IMPase). P97697. CHO-M1 cells, IP1 accumulation, HTRF TR-FRET ratio. inhibition (IP1 accumulation), % at 46.1 µM. 120,000 tested, under 10 active. AID 901; active = well fitted curve in the direction sought with a large enough effect in the signal ratio, not every such curve was filed as active; inconclusive = small, poorly fitted or top-dose-only effect, or a change in a side signal; inactive = no such curve, though single readings can be large or run the other way; the % refers to the signal ratio;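 note: cells stimulated with carbachol in lithium chloride buffer; higher means more IMPase inhibition seen as more IP1 and lower FRET ratio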
# Target sequence (P97697 whole entry, looked up): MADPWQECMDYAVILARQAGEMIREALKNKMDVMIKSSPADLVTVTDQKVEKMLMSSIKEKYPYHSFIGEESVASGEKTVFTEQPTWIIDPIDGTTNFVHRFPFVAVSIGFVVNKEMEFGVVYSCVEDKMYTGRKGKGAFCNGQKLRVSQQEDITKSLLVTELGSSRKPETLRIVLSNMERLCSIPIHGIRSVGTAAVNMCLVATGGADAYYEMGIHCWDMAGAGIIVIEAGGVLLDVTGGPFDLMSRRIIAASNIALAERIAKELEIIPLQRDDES
#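 Cellular IMPase inhibition is scored as a rise in cytosolic IP1, detected by competitive TR-FRET between d2-labelled IP1 and a europium anti-IP1 antibody. M1-expressing CHO cells were stimulated with carbachol for 30 min at 37C, with lithium (50 mM LiCl) present in the buffer.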
# Lamin A splicing: LMNA splicing modulation | Potency, µM (titrated, usually from 46.1 µM), hits mostly inhibitors | 200,000 tested, 0.01% active | HeLa LMNA splicing GFP/RFP minigene ratio, 48 h; active = well fitted inhibition curve with a large enough effect in the signal ratio, with a control signal flat, not every such curve was filed as active; inconclusive = small, poorly fitted or top-dose-only effect, or effect the other way, or a change in a side signal; the % refers to the signal ratio
#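 Read-out is the ratio of GFP to DsRed2 object intensity, acquired by 488 nm laser-scanning cytometry on HeLa lamin A-EGFP minigene reporter cells. Compound incubation 48 hrs at 37 °C in Opti-MEM with 2% FBS; DMSO 0.5% final.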
# A number is an active result; . = inactive; ? = inconclusive; / = no result given; [ ] = remark or other dose.
SMILES,PNC assembly inh,IMPase cell inh,Lamin A splicing
CCCC1(C)Nc2ccccc2-c2nc3ccccc3n21 (stereo not given),-82,.,.
Nc1nonc1NC(=O)CSc1ncccc1C(=O)O,-84,.,.
CCOC(=O)c1ccc(NC(=S)N(CCCN2CCCC2)Cc2cccs2)cc1,/,/,.
O=C(NCC1CCCO1)C1CCN(S(=O)(=O)Cc2ccccc2)CC1 (stereo not given),-107.7,.,.
O=C(Nc1ccccc1C(F)(F)F)c1cc(-c2ccc3c(c2)OCCO3)on1,/,/,.
COc1cc2[nH]cc(C(=O)NCCc3ccccc3)c(=O)c2cc1OC,-100,.,?
O=S(=O)(NC1CCCC1)c1cccc(S(=O)(=O)N2CCC(n3nnc4ccccc43)CC2)c1,?,.,?
CCOC(=O)CC(=O)CSc1nc2c(sc(=S)n2-c2ccc(OCC)cc2)c(=O)[nH]1,.,/,?
COC(=O)CCCCC1SCC(NC(=O)OC)C1NC(=O)OC (stereo not given),-86,.,.
O=C(Nc1ccc(Br)cc1F)c1cc(S(=O)(=O)NCc2ccc(F)cc2)ccc1F,/,/,.
O=C(N/N=C/c1c(F)c(F)c(F)c(F)c1F)c1ccc(Cn2cc(Br)cn2)o1,.,/,.
COc1ccc(-c2oc3ncn4nc(COc5cccc(C)c5C)nc4c3c2-c2ccc(OC)cc2)cc1,/,.,/
CCOC(=O)c1oc2ccc(CNC(C)(C)C)c(Cl)c2c1C,-119,.,.
CCC(C)Oc1cccc(OCCCCN2C(=O)NC(C)(C)C2=O)c1 (stereo not given),-96,.,.
CCn1c2ccccc2c2nnc(SCC(=O)Nc3c(C)n(C)n(-c4ccccc4)c3=O)nc21,.,.,?
COc1ccccc1Cc1nc2ccccc2nc1SCC(=O)N1CCN(c2ccccc2)CC1,/,/,.
Cc1sc2ncnc(OCC(=O)Nc3ccc4c(c3)OCCO4)c2c1C,.,.,.
O=C(Nc1ccn(Cc2ccccc2F)n1)c1ccc(COc2ccc(Br)cc2)cc1,-108.4,.,.
CC(=O)Nc1ccc(Nc2nc(Cl)nc(Nc3ccc(NC(C)=O)cc3)n2)cc1,/,/,.
CC[C@H]1NC(=O)c2cc(S(N)(=O)=O)c(Cl)cc2N1,/,.,?
Cc1cccc(CS(=O)(=O)Cc2ccc(C(=O)NCc3ccc(F)cc3)o2)c1,/,/,.
O=C(COc1ncnc2sccc12)Nc1ccc2c(c1)OCCO2,-112,.,.
COc1cc2c(cc1OC)CN(S(=O)(=O)c1ccc3c(c1)OCCO3)CC2,.,.,.
Cc1ccc(S(=O)(=O)N2CCC(C(=O)NCc3ccncc3)CC2)cc1,.,.,.
Cc1cc(C)c(NC(=O)C2CCN(S(=O)(=O)c3c(C)noc3/C=C/c3ccccc3F)CC2)c(C)c1,/,/,.
SMILES,PNC assembly inh,IMPase cell inh,Lamin A splicing
CCOC(=O)N1CCC(N2C(=O)c3ccccc3C2Nc2ccccc2C)CC1 (stereo not given),?,.,.
O=C(COc1ccccc1)NCc1ccccc1,.,.,.
COc1ccc(-c2nc(NC(=O)c3n[nH]c(=O)c4ccccc34)sc2C)cc1,-114.1,/,?
Cc1ccc(-n2c(N)c(C(=O)N3CCOCC3)sc2=S)cc1,-126.4,.,.
Cc1ccccc1CN1c2ccccc2S(=O)(=O)c2ccccc21,/,/,.
O=C(CCc1ccccc1)NC(NC(=S)Nc1ccc(Br)cc1)C(Cl)(Cl)Cl (stereo not given),?,.,.
O=S(=O)(c1ccc2c(c1)OCCO2)N1CCC(c2nc3ccc(Cl)cc3[nH]2)CC1,.,.,?
O=C(CNC(=O)c1ccccc1Br)N/N=C/c1ccc(O)cc1,/,/,.
Cc1ccc(NC(=O)C(C)OC(=O)c2ccc(NS(=O)(=O)c3ccc(F)c(F)c3)cc2)cc1 (stereo not given),.,/,?
Cc1ccc(-c2csc3ncnc(OCC(=O)NC(=O)NCc4ccco4)c23)cc1,-125,.,.
Cc1ccc(-c2noc(CN(C(=O)Cc3ccccc3)C(C)C)n2)cc1,-81,.,?
CC(C)c1ccc(N2C(=O)CS(=O)(=O)C23C(=O)N(Cc2cccc(F)c2)c2ccccc23)cc1 (stereo not given),/,/,.
O=Cc1cn(CC(=O)N2CCCc3ccccc32)c2ccccc12,-100,.,?
COc1ccc(OC)c(NC(=O)C23CCC(C)(C(=O)C2)C3(C)C)c1 (stereo not given),-86,?,.
COc1ccc(NC(=O)C2CCCN(S(=O)(=O)c3c(C)[nH]c(=O)[nH]c3=O)C2)cc1Cl (stereo not given),/,.,.
COc1ccc(-c2nc(CSCC(=O)NCc3ccc4c(c3)OCO4)c(C)o2)cc1OC,-92,.,?
CCCc1ccc(C2Sc3ccccc3NC3=C2C(=O)c2ccccc23)cc1 (stereo not given),/,.,/
CCOP(=O)(OCC)C(NC(=O)Nc1cccc(Cl)c1)c1ccccc1 (stereo not given),-113,/,.
COc1ccc(/C=N/n2c(-c3ccco3)nc3ccccc3c2=O)cc1,-100,.,.
COC(=O)c1ccc(-c2nn(C)c(=O)c3ccccc23)cc1,-108,.,.
COC(=O)CCS(=O)(=O)c1ccc(NC(C)=O)cc1,.,.,.
CCCCCn1c(SCCCC)nc2c1c(=O)[nH]c(=O)n2C,.,.,.
Cc1ccccc1-c1nc(N(C)C)c2ccccc2n1,/,/,.
CN(Cc1ccccc1)C(=O)COC(=O)c1ccc(Cl)cc1N,/,/,.[9.22 µM]
Brc1ccc(-c2nnc(-c3ccccc3Br)o2)cc1,.,.,.
SMILES,PNC assembly inh,IMPase cell inh,Lamin A splicing
CCCCc1nc2c(c3c1C[C@H](C)OC3)CN(S(=O)(=O)c1ccc3c(c1)OCCN3C)CC2,/,/,.[9.22 µM]
O=C(CSc1nc2ccccc2n1Cc1cccc(F)c1)NCc1ccccc1,/,/,.
O=C(Nc1c2c(nc3ccccc13)CCCC2)c1ccccc1F,-119,.,.
CN(C)c1ccc(CNC(=O)CCCN2C(=O)c3cccnc3Oc3ccc(Cl)cc32)cc1,/,/,.
CCC(NC(=O)/C(=C\c1ccc2c(c1)OCO2)NC(C)=O)C(=O)O (stereo not given),-125,/,.
Cc1nnc(NC(=O)CSc2nccn2-c2ccc(F)cc2)s1,/,/,.[9.22 µM]
CCCOC(=O)c1c(NC(=O)CCCn2nc([N+](=O)[O-])c(Cl)c2C)sc(C(=O)OC)c1C,.,.,.
CC1=CC=CC2=NC(=O)CC(C)(C(=O)N(CC(=O)NC3CCCC3)c3ccccc3C)N12 (stereo not given),.,.,.
Cc1cc(C)c(OCC(=O)Nc2nnn(C)n2)c(Br)c1,-100,.,.
Cc1ccc(/C=C/C(=O)Nc2cc(=O)n(C)c(=O)n2C)o1,.,/,.
COc1cccc(/C=N/n2c(-c3ccco3)nc3ccccc3c2=O)c1,.,.,.
O=C(NCc1ccco1)c1cccc2c1C(=O)N(C1CCCCC1)C2,-100,.,.
CC(C)Sc1nc(N2CCCC2)c2c(c1C#N)CC(C)(C)OC2,.,.,.
O=C(CN1CCOCC1)Nc1ncc(Cc2ccccc2Cl)s1,?,.,.
O=C(O)/C=C/c1ccccc1Oc1ccc(Cl)cc1Cl,/,/,.
COc1cc(OC)cc(-c2nc3cc(C)ccc3o2)c1,-117,.,.

# From PubChem BioAssay
